Cruzain inh Det: qHTS Assay for Promiscuous and Specific Inhibitors of Cruzain (with detergent). Cruzipain (Trypanosoma cruzi), P25779. purified cruzain, Z-FR-AMC fluorescence, 0.01% Triton. Potency, µM, for the others: max response, negative = inhibition, hits mostly inhibitors. hit rate 0.43% among 200,000;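 further: plate controls were neutral wells for no effect and buffer without enzyme for full effect; nearly all actives have a fitted effect of over 40% in size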
Target sequence (P25779 123-467 limits assumed): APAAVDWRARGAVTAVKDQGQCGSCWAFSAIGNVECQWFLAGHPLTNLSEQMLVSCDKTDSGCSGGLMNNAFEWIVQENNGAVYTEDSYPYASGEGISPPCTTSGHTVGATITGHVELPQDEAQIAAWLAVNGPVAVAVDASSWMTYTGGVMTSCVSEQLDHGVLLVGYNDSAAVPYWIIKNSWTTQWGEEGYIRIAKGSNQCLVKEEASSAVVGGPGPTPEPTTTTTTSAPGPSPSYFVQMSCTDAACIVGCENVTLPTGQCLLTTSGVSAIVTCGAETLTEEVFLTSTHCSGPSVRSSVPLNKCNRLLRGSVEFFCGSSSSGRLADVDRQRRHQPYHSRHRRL
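Cruzain (1.5 nM) preincubated 15 min at RT with compound in 100 mM sodium acetate pH 5.5, 5 mM DTT, 0.01% Triton X-100. Reaction started with 2 uM Z-FR-AMC; AMC fluorescence (ex 360/em 450 nm) change over 60 s gave rate.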
Cruzain inh noDet: qHTS Assay for Promiscuous and Specific Inhibitors of Cruzain (without detergent); hit rate 2.3% among 200,000; purified cruzain, Z-FR-AMC fluorescence, no detergent; AID 1476, 2009; Cruzipain (Trypanosoma cruzi), P25779; Potency, µM, for inactives: max response, negative = inhibition, usual class: inhibitors;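 further: plate controls were enzyme without inhibitor for no effect and buffer without enzyme for full effect; nearly all actives have a fitted effect of over 40% in size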
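Detergent-free condition (0.00005% Triton X-100) in acetate buffer pH 5.5 with DTT. 1.5 nM enzyme and compound were pre-mixed 15 min, then 2 uM Z-FR-AMC substrate added; reaction progress from fluorescence change between first and third reads (60 s).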
Papain counter: qHTS Assay for Inhibitors of Papain: Counterscreen for Cruzain Assay. hit rate 41% among 410. AID 2161, 2009. Potency, µM, for inactives: max response, negative = inhibition, usual class: inhibitors. shares compounds with Cruzain inh Det. purified papain, Z-FR-AMC fluorescence cleavage;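 further: 0% = no-compound wells and -100% = no-enzyme wells; nearly all actives have a fitted effect of over 35% in size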
* = called active by the depositor; ? = inconclusive; nt = no result given. Hits are enriched below; roughly 2.5% of the tested compounds scored in any of these assays. The call rests on the fitted dose curve; in most records, active means well fitted curve in the direction sought with a large enough effect; inconclusive means small, poorly fitted or top-dose-only effect, or another doubt; inactive means no such curve, though single readings can be large; an effect the other way counts as inactive or inconclusive. Potency means the concentration at half of the fitted maximal effect.

SMILES | Cruzain inh Det | Cruzain inh noDet | Papain counter
O=C(Cn1c(=O)c2ccccc2n(CC(=O)Nc2ccccc2F)c1=O)NCCc1ccccc1 | 1% | -16% | nt
CCc1ccccc1N(CC)C(=O)c1cc2c(s1)-c1ccccc1SC2 | -10% | -9% | nt
COc1ccc(OCCCn2c(CCNC(=O)C3CCCCC3)nc3ccccc32)cc1 | nt | nt | -9%
Cn1nc(-c2ccncc2)nc2c(=O)n(C)c(=O)nc1-2 | nt | nt | -7%
COc1ccc(-c2nc3cnc(N4CCN(C)CC4)nc3n(Cc3cccc(OC)c3)c2=O)cc1 | -3% | 4% | nt
O=C(Cn1c(=O)oc2cc(S(=O)(=O)N3CCCCCC3)ccc21)NC1CCCCCCC1 | -9% | 20µM* | 12%
Cc1oc2c(c(C)cc3oc(=O)c(CC(=O)NCc4ccc(F)cc4)c(C)c32)c1C | 1% | -3% | nt
Cc1cccc(-n2ncc(C(=O)NCc3ccco3)c2C2CCN(C(=O)OC(C)(C)C)CC2)c1 | -8% | 18% | nt
O=C(CCN1CCCCC1)c1ccccc1 | -5% | -13% | nt
O=C(CSc1nnc(-c2ccc(F)cc2)c2ccccc12)Nc1ccccc1Cl | -5% | 16µM* | nt
O=C1c2cccc([N+](=O)[O-])c2C(=O)N1c1ncn[nH]1 | 1% | 8% | nt
Cn1nc(-c2cccnc2)nc2c(=O)n(C)c(=O)nc1-2 | nt | nt | 3%
O=C(N/N=C\c1cn(-c2ccccc2)nc1-c1ccccc1)c1ccc(Br)o1 | 2% | 25µM* | nt
N#Cc1nc(N2CCCCC2)nc(N2CCCCC2)n1 | nt | nt | 2.2µM*
CC(C)C[C@H](N)c1nnc(S(=O)(=O)Cc2cccc(F)c2)o1 | 11µM* | 13µM* | 6%
COc1ccc(C(C)=O)cc1CSc1nc2ccccc2c(=O)n1-c1ccccc1C | -10% | ? | nt
CN1CCN(c2ncc3ncc(=O)n(-c4ccccc4)c3n2)CC1 | ? | 20µM* | 14µM*
COCCNC(=O)CCCn1c(=O)c2ccccc2n(CC(=O)NCCC2=CCCCC2)c1=O | 0% | 15% | nt

Screening results deposited in PubChem by National Center for Advancing Translational Sciences (NCATS).
